Results taken from PubChem BioAssay AID1159580 (chemical genetic matrix, 2015).
“And” between values parts separate entries of the source, which are not always exact repeats. Identical values can stand only once. Among all 5,500 compounds or so, about 2,000 (36%) were called active. Not shown: some 18% with an inconclusive outcome. Rule as the data show it: active = normalized growth mostly below about 0.91 (no sharp cut-off); inconclusive = no clear call, values can overlap the other calls; inactive = mostly above about 0.92. Some of the results follow.

Assay: chemical genetic growth profiling, strain panel (AID 1159580);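 also: tested at 20 µM; growth read once vehicle control cultures reached saturation at 30 °C; 1 = growth at the plate median or of vehicle wells; lower values mean less growth of the strain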
Settings: S. cerevisiae deletion strains, growth OD

Measured: normalized growth

CC1(C)C(=O)C=C[C@@]2(C)C1CC(=O)[C@]1(C)C2CC[C@@]2(C)[C@H](c3ccoc3)OC(=O)[C@H]3O[C@]321 (some centres undefined)
inactive: locus YAL021C, strain ccr4, hits give low values 1.02 | locus YAL026C, strain drs2, hits give low values 0.99 | locus YAL030W, strain snc1, hits give low values 0.981 | locus YBL061C, strain skt5, hits give low values 0.975 | locus YBR009C, strain hhf1, hits give low values 1.04 | locus YBR021W, strain FUR4, hits give low values 0.992 | locus YBR023C, strain chs3, hits give low values 0.991 | locus YBR171W, strain sec66, hits give low values 0.98 | locus YBR229C, strain ROT2, hits give low values 0.999 | locus YBR231C, strain swc5, hits give low values 1.03 | locus YBR279W, strain paf1, hits give low values 1.01 | locus YCL016C, strain dcc1, hits give low values 0.988 | locus YCL029C, strain bik1, hits give low values 1.02 | locus YCL061C, strain MRC1, hits give low values 0.988 | locus YCL069W, strain vba3, hits give low values 0.977 | locus YCR088W, strain abp1, hits give low values 0.998 | locus YDL005C, strain med2, hits give low values 0.977 | locus YDL035C, strain GPR1, hits give low values 0.99 | locus YDL040C, strain nat1, hits give low values 0.977 | locus YDL074C, strain BRE1, hits give low values 0.991 | locus YDL101C, strain DUN1, hits give low values 1.01 | locus YDL134C, strain PPH21, hits give low values 1.01 | locus YDL185W, strain tfp1, hits give low values 1.01 | locus YDL192W, strain arf1, hits give low values 1.01 | locus YDR001C, strain nth1, hits give low values 0.992 | locus YDR069C, strain doa4, hits give low values 0.949 | locus YDR101C, strain arx1, hits give low values 0.991 | locus YDR137W, strain rgp1, hits give low values 0.989 | locus YDR150W, strain NUM1, hits give low values 0.995 | locus YDR159W, strain sac3, hits give low values 1 | locus YDR162C, strain NBP2, hits give low values 0.962 | locus YDR195W, strain ref2 1.02 | locus YDR297W, strain sur2, hits give low values 0.994 | locus YDR318W, strain mcm21, hits give low values 1.01 | locus YDR334W, strain swr1, hits give low values 0.988 | locus YDR335W, strain msn5, hits give low values 0.994 | locus YDR388W, hits give low values 1.02 | locus YDR392W, strain spt3, hits give low values 0.925 | locus YDR502C, strain sam2, hits give low values 1.04 | locus YEL003W, strain gim4, hits give low values 0.975 | locus YEL037C, strain rad23, hits give low values 0.989 | locus YEL061C, strain CIN8 (second series), hits give low values 0.996 | locus YEL061C, strain CIN8, hits give low values 0.986 | locus YER015W, strain faa2, hits give low values 0.975 | locus YER016W, strain bim1, hits give low values 0.966 | locus YER110C, hits give low values 1.02 | locus YER111C, strain swi4, hits give low values 0.968 | locus YER155C, strain BEM2 (second series), hits give low values 1.04 | locus YER155C, strain BEM2, hits give low values 1 | locus YER167W, strain BCK2, hits give low values 0.986 | locus YFR010W, strain ubp6, hits give low values 1.02 | locus YGL078C, strain dbp3, hits give low values 1.02 | locus YGL086W, strain mad1, hits give low values 1.01 | locus YGL167C, strain pmr1, hits give low values 0.992 | locus YGL173C, strain kem1, hits give low values 1.01 | locus YGL227W, strain vid30, hits give low values 0.994 | locus YGL240W, strain doc1, hits give low values 1.06 | locus YGL248W, strain PDE1, hits give low values 1 | locus YGL253W, strain hxk2, hits give low values 0.981 | locus YGR135W, strain pre9, hits give low values 1.05 | locus YGR252W, strain gcn5, hits give low values 1.09 | locus YHR013C, strain ard1, hits give low values 0.964 | locus YHR027C, strain rpn1, hits give low values 0.995 | locus YHR030C, strain SLT2, hits give low values 0.988 and 0.992 | locus YHR079C, strain IRE1 (second series), hits give low values 1.01 | locus YHR079C, strain IRE1, hits give low values 0.987 | locus YHR094C, strain hxt1, hits give low values 1.02 | locus YHR129C, strain ARP1, hits give low values 0.988 | locus YHR142W, strain chs7, hits give low values 0.968 | locus YHR200W, strain rpn10, hits give low values 1.01 | locus YIL066C, strain RNR3, hits give low values 0.978 | locus YIL073C, strain SPO22, hits give low values 1.04 | locus YIL125W, strain kgd1, hits give low values 0.998 | locus YIR030C, strain dcg1, hits give low values 1.01 | locus YJL092W, strain hpr5, hits give low values 0.971 | locus YJL095W, strain BCK1 (second series), hits give low values 0.976 | locus YJL095W, strain BCK1, hits give low values 1 and 0.983 | locus YJL115W, strain asf1, hits give low values 0.983 | locus YJL129C, strain trk1, hits give low values 0.952 | locus YJL134W, strain LCB3, hits give low values 0.986 | locus YJL154C, strain vps35, hits give low values 0.978 | locus YJL164C, strain tpk1, hits give low values 0.985 | locus YJL166W, strain qcr8, hits give low values 1 | locus YJL168C, strain set2, hits give low values 1 | locus YJL187C, strain SWE1 (second series), hits give low values 1.02 | locus YJR066W, strain TOR1, hits give low values 0.927 | locus YJR075W, strain HOC1, hits give low values 0.995 | locus YKL009W, strain mrt4, hits give low values 1 | locus YKL068W, hits give low values 1 | locus YKL085W, strain MDH1 (second series), hits give low values 0.992 | locus YKL085W, strain MDH1, hits give low values 0.992 | locus YKL160W, strain elf1, hits give low values 0.976 | locus YKL190W, strain CNB1, hits give low values 0.997 | locus YKR001C, strain vps1, hits give low values 1.03 | locus YKR026C, strain gcn3, hits give low values 0.998 | locus YKR091W, strain srl3, hits give low values 0.974 | locus YLL001W, strain dnm1, hits give low values 1 | locus YLL026W, hits give low values 0.997 | locus YLL041C, strain sdh2, hits give low values 0.982 | locus YLR027C, strain aat2, hits give low values 1 | locus YLR039C, strain RIC1, hits give low values 0.886 | locus YLR058C, strain SHM2, hits give low values 0.996 | locus YLR102C, strain apc9, hits give low values 1.01 | locus YLR113W, strain HOG1, hits give low values 1.01 | locus YLR221C, strain rsa3, hits give low values 1.04 | locus YLR258W, strain gsy2, hits give low values 0.976 | locus YLR262C, strain YPT6 (second series), hits give low values 0.972 | locus YLR262C, strain YPT6, hits give low values 0.897 | locus YLR268W, strain sec22, hits give low values 0.982 | locus YLR320W, strain mms22, hits give low values 1.02 | locus YLR330W, strain CHS5, hits give low values 0.994 | locus YLR342W, strain FKS1 (second series), hits give low values 0.982 | locus YLR342W, strain FKS1, hits give low values 0.98 | locus YLR357W, strain rsc2, hits give low values 0.941 | locus YLR370C, strain arc18, hits give low values 0.99 | locus YLR371W, strain rom2, hits give low values 0.998 | locus YLR384C, strain iki3, hits give low values 0.987 | locus YLR418C, strain cdc73, hits give low values 1.04 | locus YML016C, strain PPZ1, hits give low values 0.984 | locus YML032C, strain rad52, hits give low values 1.02 | locus YML120C, strain ndi1, hits give low values 0.988 | locus YML124C, strain tub3, hits give low values 1.01 | locus YMR058W, strain fet3, hits give low values 1 | locus YMR078C, strain ctf18, hits give low values 1.01 | locus YMR125W, strain sto1, hits give low values 0.973 | locus YMR129W, hits give low values 0.971 | locus YMR205C, strain PFK2, hits give low values 1.04 | locus YMR223W, strain ubp8, hits give low values 1.01 | locus YMR231W, strain pep5, hits give low values 0.982 | locus YMR307W, strain GAS1, hits give low values 0.868 | locus YNL067W, strain RPL9B, hits give low values 1.01 | locus YNL071W, strain lat1, hits give low values 1 | locus YNL128W, strain TEP1, hits give low values 0.978 | locus YNL183C, strain NPR1, hits give low values 0.931 | locus YNL209W, strain ssb2, hits give low values 0.989 | locus YNL233W, strain BNI4, hits give low values 0.987 | locus YNL248C, strain rpa49, hits give low values 0.93 | locus YNL250W, strain rad50, hits give low values 1.03 | locus YNL271C, strain bni1, hits give low values 1 | locus YNL298W, strain CLA4, hits give low values 1.03 | locus YNL307C, strain MCK1, hits give low values 1 | locus YNL322C, strain KRE1 (second series), hits give low values 0.958 | locus YNR049C, strain mso1, hits give low values 0.952 | locus YNR052C, strain pop2, hits give low values 1.03 | locus YOL006C, strain TOP1, hits give low values 0.987 | locus YOL012C, strain htz1 1.38 | locus YOL147C, strain pex11, hits give low values 1.01 | locus YOR001W, strain rrp6, hits give low values 1 | locus YOR061W, strain CKA2, hits give low values 0.991 | locus YOR069W, strain VPS5, hits give low values 0.995 | locus YOR070C, strain gyp1, hits give low values 0.995 | locus YOR080W, strain dia2, hits give low values 0.986 | locus YOR083W, strain WHI5, hits give low values 0.907 | locus YOR106W, strain vam3, hits give low values 0.955 | locus YOR136W, strain idh2, hits give low values 1.01 | locus YOR144C, strain elg1, hits give low values 1.01 | locus YOR184W, strain ser1, hits give low values 0.974 | locus YOR231W, strain MKK1, hits give low values 0.983 | locus YOR265W, strain rbl2, hits give low values 0.984 | locus YOR270C, strain vph1, hits give low values 0.993 | locus YOR290C, strain snf2, hits give low values 0.976 | locus YOR316C, strain cot1, hits give low values 1.01 | locus YPL051W, strain arl3, hits give low values 1 | locus YPL055C, strain LGE1, hits give low values 1 | locus YPL078C, strain atp4, hits give low values 0.976 | locus YPL106C, strain sse1, hits give low values 0.986 | locus YPL240C, strain hsp82, hits give low values 0.996 | locus YPL241C, strain CIN2, hits give low values 0.987 | locus YPL256C, strain CLN2, hits give low values 0.987 | locus YPR119W, strain clb2, hits give low values 1.01 | locus YPR141C, strain kar3, hits give low values 1 | locus YPR163C, strain tif3, hits give low values 1.01 | locus YPR167C, strain met16, hits give low values 1.01 | strain wtn01, hits give low values 1
